BoNT-F LC inh: inhibitors of Botulinum neurotoxin F light chain protease. Multiplex microsphere protease cleavage assay, flow cytometry. inhibition, % at 10 µM. hit rate 0.22% among 360,000. AID 588497; in the data active means inhibition above about 35%, passing the limit was not always enough; inconclusive means no clear call, values can overlap the other calls
Bead autofluor: flagged as autofluorescent in microsphere protease counterscreen; compound autofluorescence counterscreen, microsphere flow cytometry; hits give high values; fluorescence intensity (test concentration not listed); hit rate 3.1% among 360,000; in the data active means fluorescence intensity above about 16000; inconclusive means no clear call, values can overlap the other calls
Anthrax LF prot: anthrax lethal factor protease inhibition; hit rate 0.12% among 360,000; multiplex microsphere protease cleavage assay, LF; inhibition, % at 10 µM; P15917
BoNT-A LC inh2: blocks Botulinum neurotoxin A light chain protease | hit rate 0.17% among 360,000 | inhibition, % at 10 µM | multiplex microsphere protease substrate cleavage, flow cytometry
MazF activator: MazEF (E. coli) toxin RNase activation | FAM/BHQ RNA-DNA oligo cleavage fluorescence, 5 h | activation, % at 20 µM | hit rate 0.32% among 350,000 | AID 504720; in the data active means activation above about 50%
Target sequence (P0AE70 whole entry, looked up): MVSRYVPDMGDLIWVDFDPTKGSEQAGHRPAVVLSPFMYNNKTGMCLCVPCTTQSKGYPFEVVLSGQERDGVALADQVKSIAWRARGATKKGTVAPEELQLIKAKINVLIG
Of the large screens only hits and unclear results are named; the others gave an inactive call. Rows were chosen to be rich in hits. Some 3.6% of all compounds tested hit in one or more screens of this group. Unless noted, no stated cut-off is given here; in the data, active means inhibition above about 30%; inconclusive means no clear call, values can overlap the other calls; inactive means below that.

CCN(Cc1ccccc1)Cc1c(C)[nH]c2c(C)c(C)ccc2c1=O	Bead autofluor 20905, BoNT-A LC inh2 inconclusive
O=C(Nc1ccccc1F)c1csc([C@@H]2C[C@H](O)[C@@H](CO)O2)n1	none (no result: MazF activator)
CCC(=O)NCCC(c1ccco1)c1ccccc1OC (stereo not given)	none
CCn1c(NC(=O)c2ccc(F)cc2)c2ccccc2nc1=O	Bead autofluor 19832
CC1CN(S(=O)(=O)N(C)C)CCN1S(=O)(=O)N(C)C (stereo not given)	Bead autofluor 19855
Cc1cc2cc(C(c3nnnn3Cc3ccco3)N3CCc4ccccc43)c(=O)[nH]c2cc1C (stereo not given)	MazF activator 79
CN1CCN(CCc2nc3cc(NC(=O)COc4ccccc4)ccc3n2C)CC1	none
CC(=O)Nc1ccc(S(=O)(=O)N(C)CC(=O)Nc2nc3ccccc3[nH]2)cc1	none
CCC(C)NC(=O)N[C@@H](CCSC)C(=O)OC (stereo not given in full)	none
Cc1cc(OC(=O)c2c(Cl)cc(Cl)cc2Cl)nc(C)n1	Bead autofluor 16417
C/C=C/c1ccc(OCCSc2nc(C)cc(=O)[nH]2)c(OC)c1	Bead autofluor 17582
COc1ccc(NC(=O)CSc2nnc(Cc3cccs3)n2-c2ccc(C)cc2)cc1	Bead autofluor 23035, BoNT-A LC inh2 inconclusive
CCc1ccccc1NC(=O)c1cc2ncc(Br)cn2n1	Bead autofluor 21333, BoNT-A LC inh2 inconclusive
CC(C)c1ccc(NC(=O)C2(C)Cc3c(-c4ccccc4)ccnc3O2)cc1 (stereo not given)	none (no result: MazF activator)
C=CCN(c1ccc(C(=O)NCCc2ccccc2)cc1)S(C)(=O)=O	Bead autofluor 16236
O=C(COc1ccc(S(=O)(=O)NCc2ccccc2)cc1Cl)N1CCOCC1	Bead autofluor 23739
Cc1ccc(N2C3=C(C(=O)CC(C)(C)C3)C(c3cn(C)nc3C)C3=C2CC(C)(C)CC3=O)cc1	Bead autofluor 20845
Cc1nn(-c2ccc(F)cc2)c2sc(C(=O)OCC(=O)N3CCC(C)CC3)cc12	Bead autofluor 19994, BoNT-A LC inh2 inconclusive
CC(=O)Nc1cccc(Oc2cnc3ccccc3n2)c1	Bead autofluor 18766
C[C@H]1CN(c2ccccc2)C(=O)[C@@H]1CC(=O)Nc1ccc(Br)cc1	none
CC(C)[C@H](NC(=O)c1cccc(S(=O)(=O)N2CCCC2)c1)c1nc2ccccc2[nH]1	none
COc1ccccc1OCC(=O)NCC1CCCCC1	Bead autofluor 23960
CC(=O)c1cccc(OCC(O)CN2CC=C(c3ccccc3)CC2)c1 (stereo not given)	Bead autofluor 19622, BoNT-A LC inh2 inconclusive
Cc1onc(-c2ccccc2)c1NC(=O)N(Cc1ccccc1)C(C)C	none
O=C(c1cc2cc(Cl)ccc2oc1=O)N1CCN(c2ccccn2)CC1	none
CN(CC(=O)Nc1ccccc1C(=O)Nc1ccccc1)C1CCCCC1	none
Cn1c(CC(=O)Nc2ccccc2Cl)nnc1SCC(=O)Nc1nncs1	none
Cc1ccc(-c2nnc(N)s2)cc1	none
CCC(=O)Nc1cc(-c2nn(C)c(=O)c3ccccc23)ccc1N1CCCCC1	none
CSc1nc(O)c(Nc2ccccc2)c(=O)[nH]1	none
Cc1ccc(N2C(=O)C3ON(c4ccccc4)C(c4ccncc4)C3C2=O)cc1 (stereo not given)	Bead autofluor 20770
Cn1c(=O)c2[nH]c(-c3ccccc3Cl)c(O)c2n(C)c1=O	MazF activator 908.6
Cc1cc(NC(=O)COc2coc(CN3CCN(c4ccc(F)cc4)CC3)cc2=O)no1	none
CN=C1SC(CC(=O)Nc2ccc(C(C)=O)cc2)C(=O)N1C (stereo not given)	none
O=C(Cn1cnnn1)OCC(=O)c1ccc(Cl)s1	Bead autofluor 22766
NC(=O)c1c(NC(=O)C2COc3ccccc3O2)sc2c1CCN(Cc1ccccc1)C2 (stereo not given)	MazF activator 257.9
Cc1cc(C)cc(NC(=O)c2cc(S(=O)(=O)NCc3ccco3)ccc2F)c1	Bead autofluor 21467
Cc1cc(C(=O)N2CCC2(C)C(=O)NCCC#N)nn1C (stereo not given)	none (no result: MazF activator)
COC(=O)c1nccnc1C(=O)Nc1ccccc1N1CCOCC1	none
COc1ccc2cc(CN(C(=O)Nc3ccccc3)C3CCCC3)c(=O)[nH]c2c1	Bead autofluor 23679
COc1ccc(Br)cc1S(=O)(=O)N(CC(=O)N1CCN(C)CC1)c1ccccc1	none
CCOC(=O)NC(Nc1sc2c(c1C(N)=O)CCCC2)(C(=O)OCC)C(F)(F)F (stereo not given)	Bead autofluor 20183, BoNT-A LC inh2 inconclusive
COc1ccccc1NC(=O)CCNC(=O)c1ccc(C)cc1	BoNT-F LC inh inconclusive
O=C(COc1ccc2ccc(=O)oc2c1)Nc1cccc(S(=O)(=O)N2CCCCC2)c1	none (no result: BoNT-F LC inh, Bead autofluor, Anthrax LF prot, BoNT-A LC inh2)
CN(C)C(=O)Oc1ccc2ccccc2c1Cl	Bead autofluor 23669
COc1cc(S(=O)(=O)N2CCOCC2)ccc1NC(=O)COC(=O)CC12CC3CC(CC(C3)C1)C2	Bead autofluor 24036
CCOC(=O)c1cc(C)n(Cc2ccc(OCC)c(OC)c2)c1C	Bead autofluor 17147
O=C1NC(=O)C(=Cc2cn(CCOc3ccc4c(c3)OCO4)c3ccccc23)C(=O)N1	MazF activator 528
N#CC(c1cccc(C(F)(F)F)c1)(c1ncc(C(F)(F)F)cc1Cl)N1CCOCC1 (stereo not given)	Bead autofluor 23108
Cc1ccc(NC(=O)c2ccc(NCc3ccco3)c([N+](=O)[O-])c2)cc1Cl	MazF activator 334
COc1nc(OC)nc(N2CCC(C(=O)Nc3cccc4ccccc34)CC2)n1	Bead autofluor 23395
O=C(Nc1cccc(Cl)c1)OC1CCCCc2cccnc21 (stereo not given)	none
C#CC(=O)CC1(CN(Cc2ccccc2)C(=O)OC(C)(C)C)CCCCC1	none
Cc1ccc(CC(NC(=O)c2ccccc2)C(=O)NC(CC(C)C)C(=O)O)cc1 (stereo not given)	none
O=C(O)C1CCCCC1C(=O)NCc1ccccc1 (stereo not given)	none
CCCNC(=O)Nc1ccc2c(c1)N(C)C(=O)c1ccccc1S2	Bead autofluor 16271
Cc1nc2cc(-c3ccccc3)nn2c(C)c1CCC(=O)N1CCC2(CC1)OCCO2	Bead autofluor 16588
Cc1ccc(O)c(NC(=S)NC(=O)c2ccccc2Cl)c1	BoNT-F LC inh 38
CCOC(=O)c1c(C)c(C(=O)NCc2ccco2)c(C)n1CC	none
Cc1ccc2nc(SCC(=O)c3ccc(Cl)s3)[nH]c2c1	Bead autofluor 19540
CCCCn1c(O)c(C(C)=Nc2cccc(C(=O)O)c2)c(=O)[nH]c1=O	Bead autofluor 21668, BoNT-A LC inh2 inconclusive
CCCC(=O)OCC1CN(Cc2ccco2)S(=O)(=O)c2c(F)cccc2O1 (stereo not given)	none
Cc1ccc(C2C(=O)N(C3CCCC3)CC(=O)N2C2CCCCC2)cc1 (stereo not given)	Bead autofluor 18594
Cc1ccc(S(=O)(=O)NCc2ccccc2)cc1C(=O)N1CCN(S(=O)(=O)c2ccccc2)CC1	Bead autofluor inconclusive
O=c1oc2ccccc2cc1-c1nc(-c2cccs2)cs1	Anthrax LF prot 41, BoNT-A LC inh2 58, MazF activator 141

Screens: PubChem BioAssay, several laboratories
